# Assay results from PubChem BioAssay.
# The source made the active and inactive calls.
# How the values were obtained:
# Albumin (Bos taurus) = Albumin (Bos taurus) (UniProt P02769); assay: bovine serum albumin binders on microarray, profiling panel, artefact control for SMM control protein annotation, biochemical, small-molecule microarray, Alexa647 label, 635/667 nm fluorescence (AID 1118); conditions: BSA-A647 binding, fluorescence 635 nm, higher = more signal;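 further: score merges 667 nm emission intensity and signal-to-noise per printed compound spot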
# [1] = small-molecule microarray binders of probe aXIP, primary screen, biochemical, NeuroSMM set, 635/667 nm fluorescence (AID 1119); conditions: higher = more signal, called active from +8 up or from −8 down;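 further: probe is the protein aXip251-270 applied at 1 µg/mL to compound-printed slides; binding of probe to printed compounds measured as 667 nm fluorescence plus signal to noise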
# [2] = small-molecule binders of probe aNOTCH3, primary screen, biochemical, small-molecule microarray, 635/667 nm fluorescence (AID 1120); conditions: higher = more signal;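 further: probe is a biotin-tagged antibody raised against NOTCH3 rather than NOTCH3 protein; score merges spot fluorescence near 667 nm with spot signal to noise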
# [3] = small-molecule binders of probe aNOTCH2, primary screen, biochemical, small-molecule microarray, 635/667 nm fluorescence (AID 1121); conditions: higher = more signal;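 further: score merges feature fluorescence read at 667 nm with its signal to noise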
# [4] = target: Carbonic anhydrase 2 (Homo sapiens) (UniProt P00918); assay: CAII small-molecule binders, profiling panel, biochemical, small-molecule microarray, Alexa647-labelled CAII (AID 1122); conditions: CAII-A647 binding fluorescence, higher = more signal
# [5] = COS7 lysate on small-molecule microarray, probe aHis, 635 nm (AID 1123); conditions: COS7 cell lysate, fluorescence, higher = more signal;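 further: z-score combines 667nm fluorescence intensity with signal-to-noise per printed compound spot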
# [6] = compound binding in COS7 lysate, probe aLAP1, primary screen, cell lysate, small-molecule microarray (AID 1124); conditions: probe aLAP1, fluorescence, higher = more signal;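 further: lysate comes from COS7 cells expressing LAP1 and is applied at 0.3 µg/mL; score merges spot fluorescence near 667 nm with signal-to-noise over triplicate slides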
# Sam68 (KHDRBS1) = assay: Sam68 small-molecule binders, primary screen, biochemical, small-molecule microarray, 635 nm fluorescence (AID 1125); conditions: small-molecule microarray binding, higher = more signal;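 further: score merges 667 nm channel intensity with signal to noise over triplicate slides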
# [7] = test system: Chordin-like protein 2 (CHRDL2); assay: CHRDL2 small-molecule binders, primary screen, biochemical, small-molecule microarray, 635 nm fluorescence (AID 1126); conditions: small-molecule microarray binding, fluorescence 635 nm; higher = more signal;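 further: printed compound slides probed with Chrdl2 protein at 4 µg/mL for 1 h at 4 C; score merges 667 nm emission intensity with signal to noise over three replicate slides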
# [8] = target: Concanavalin-A (Canavalia ensiformis) (UniProt P02866); assay: ConA small-molecule binders, primary screen, artefact control for SMM control protein annotation, biochemical, small-molecule microarray, Alexa647 label, 635 nm (AID 1127); conditions: ConA-A647 binding fluorescence, higher = more signal;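 further: z combines 667 nm emission intensity with signal-to-noise across three replicate slides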
# Chain of Concanavalin-A (Canavalia ensiformis) (P02866 whole entry, looked up): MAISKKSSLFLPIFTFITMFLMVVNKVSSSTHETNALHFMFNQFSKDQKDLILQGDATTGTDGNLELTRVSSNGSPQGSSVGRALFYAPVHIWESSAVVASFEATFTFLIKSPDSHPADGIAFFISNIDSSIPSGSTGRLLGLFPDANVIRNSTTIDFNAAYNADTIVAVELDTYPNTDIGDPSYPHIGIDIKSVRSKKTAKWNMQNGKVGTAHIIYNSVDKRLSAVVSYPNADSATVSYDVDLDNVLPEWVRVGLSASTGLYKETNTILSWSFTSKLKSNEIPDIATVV
# Chain of Albumin (Bos taurus) (P02769 whole entry, looked up): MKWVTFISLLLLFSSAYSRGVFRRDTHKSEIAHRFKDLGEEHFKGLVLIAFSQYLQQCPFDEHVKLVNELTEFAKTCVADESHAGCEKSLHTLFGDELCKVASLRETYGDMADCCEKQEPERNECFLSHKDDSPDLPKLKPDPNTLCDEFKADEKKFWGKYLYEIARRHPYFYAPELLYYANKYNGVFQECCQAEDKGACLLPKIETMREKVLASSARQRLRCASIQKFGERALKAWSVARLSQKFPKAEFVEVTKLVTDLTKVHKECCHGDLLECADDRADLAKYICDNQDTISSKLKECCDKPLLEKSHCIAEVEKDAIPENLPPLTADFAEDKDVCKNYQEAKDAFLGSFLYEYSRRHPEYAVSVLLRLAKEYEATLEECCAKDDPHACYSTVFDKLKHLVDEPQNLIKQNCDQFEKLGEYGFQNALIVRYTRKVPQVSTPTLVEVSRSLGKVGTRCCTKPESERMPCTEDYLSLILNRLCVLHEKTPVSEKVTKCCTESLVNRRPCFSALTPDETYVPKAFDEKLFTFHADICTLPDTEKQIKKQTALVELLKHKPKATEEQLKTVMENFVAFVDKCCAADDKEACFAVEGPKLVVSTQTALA
SMILES,composite z-score (Albumin (Bos taurus)),composite Z-score [1],composite z-score [2],composite z-score [3],composite z-score [4],composite z-score [5],composite z-score [6],composite z-score (Sam68 (KHDRBS1)),composite z-score [7],composite z-score [8]
O=C1O[C@@H](c2ccccc2)[C@@H](c2ccccc2)N2[C@@H](c3ccccc3OCCO)[C@]3(C(=O)Nc4ccc(C#CC5(O)CCCCCC5)cc43)[C@@H](C(=O)N3CCN(c4ncccn4)CC3)[C@H]12,0.287,0.276 (inactive),-0.0416,-0.131,0.398,1.47,0.795,1.21,0.183,1.02
CCOC(=O)C[C@H]1[C@H](OC(=O)c2ccc(-c3ccccc3)cc2)[C@@H](NC(=O)c2ccccc2)c2cc(OCCCO)ccc2N1C(=O)c1ccc2ccccc2n1,0.828,0.21 (inactive),0.0069,-0.0811,0.287,0.96,0.547,1.18,-0.8,0.627
COc1ccc(CCNC(=O)[C@@]2(c3ccc([N+](=O)[O-])cc3)CC(=O)N(CC34CC5CC(CC(C5)C3)C4)[C@@H]2c2ccc(CO)cc2I)cc1,-0.367,-0.355 (inactive),-0.332,-0.214,0.0976,2.27,0.283,0.925,0.394,0.834
COc1ccc([Si](C)(C)[C@@H]2[C@@H](CC(=O)N3Cc4ccccc4C[C@H]3CO)O[C@]3(C(=O)N(Cc4cccc(N5CCC5=O)c4)c4ccccc43)[C@H]2C)cc1,-0.147,0.3 (inactive),0.16,-0.117,0.283,1.15,0.0905,1.22,0.711,0.961
C=CC[C@]12N=C(c3ccc(OCCCO)cc3)O[C@H]1c1ccccc1N(CCS(=O)(=O)c1ccccc1)C2=O,0.922,0.526 (inactive),-0.0728,-0.0692,0.727,1.12,0.486,1.3,0.873,1.18
Cc1ccc(C2C3C(=O)CC4C(=O)N(c5ccccc5)C(=O)C4C3CN2S(=O)(=O)c2ccc(C)cc2)cc1 (stereo not given),0.684,-0.0384 (inactive),0.469,0.603,0.539,2.17,0.362,1.17,-0.479,0.671
C=CCN1C(=O)[C@]2(Cc3ccccc3)N=C(c3ccc(OCCCO)cc3)O[C@@H]2c2ccccc21,-0.591,-0.452 (inactive),0.143,-0.0029,0.414,2.79,-0.0869,1.3,0.997,0.911
CC(C)=CCCC(C)=CC(O)C1C=CC2C(=O)N(c3ccccc3)C(=O)C2N1Nc1ccc(C(C)C)cc1 (stereo not given),0.792,0.415 (inactive),0.282,0.0683,0.465,2.32,-0.519,1.23,-1.01,1.09
CC(=O)NCCCC[C@@H]1NC(=O)[C@H]2C[C@@H](C(=O)NCCCCCNC(=O)CS)[C@@H](c3ccc(O)cc3)N2C1=O,-0.16,-0.249 (inactive),-0.136,-0.133,0.704,1.07,-0.269,0.338,-0.105,0.509
CC(C)[C@@H](C(=O)O)n1cc(C2(O)CCCCC2)nn1,0.641,-0.283 (inactive),0.089,-0.161,0.0232,0.303,0.0595,1.01,-0.121,1.04
CC(C)[Si](C#CCCCC#N)(Oc1ccccc1Br)C(C)C,0.435,0.147 (inactive),-0.0377,-0.092,0.508,0.51,0.0245,0.993,0.299,0.912
O=C1[C@H]2C=C(I)[C@H](C[C@@H]2OCCCCO)[C@@]12CO2,-1.17,0.32 (inactive),-0.0057,-0.061,0.758,0.141,0.489,0.579,-0.11,-0.0969
Cc1ccc([C@H]2C(C(=O)O)=CCN2S(=O)(=O)c2ccc(C)cc2)cc1,0.899,-0.168 (inactive),-0.0299,-0.109,0.825,1.21,0.584,0.539,-0.518,1.02
CC1CC/C=C\[C@H]2OC34C=CCN(Cn5nnc6ccccc65)C(=O)[C@H]3N(CCCCCO)C(=O)[C@@H]4C2C(=O)O1 (stereo not given in full),-1.22,0.19 (inactive),-0.236,-0.106,0.548,0.737,0.434,0.479,-1.75,-0.845
